Consider 29 compounds from PubChem BioAssay (NCATS).

Records with an inconclusive call do not appear. Active and inactive are the calls of the source. Unless noted, calls follow the shape of the dose curve; as a rule, active = well fitted curve in the direction sought with a large enough effect; inconclusive = small, poorly fitted or top-dose-only effect, or another doubt; inactive = no such curve, though single readings can be large; an effect the other way counts as inactive or inconclusive. Where a SMILES comes first, the peptide text is derived from it. Bridges are numbered along the chain shown (N, C = ends). [ ]: non-standard residue; d: D form. The star is where a group is joined. X1 = CCC(C)C(N)C1=NC(C(=O)*)CS1; dOrn = NCCC[C@@H](N)C(=O)O

A short description of assay [1]: Primary qHTS for small molecule stabilizers of the endoplasmic reticulum resident proteome: Secreted ER Calcium Modulated Protein (SERCaMP) assay (AID 1508630). The essentials:
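The SH-SY5Y reporter protocol was run at 3 concentrations up to 38.3 uM (primary) or 11 concentrations (follow-up): 16 h compound, 100 nM thapsigargin for 4 h, then extracellular luciferase luminescence.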
(In general: Quantitative high-throughput screening tests each substance at several concentrations.)

The target of assay [2] is Cytochrome P450 2D6 (Homo sapiens) (UniProt P10635). Put plainly: Cytochrome P450 family 2 subfamily D member 6 (CYP2D6) small molecule antagonists: luciferase biochemical (cell-free) qHTS assay (AID 1645840; active = well fitted curve in the direction sought with a large enough effect in the repeat runs; an effect the other way counts as inactive or inconclusive; also: nearly all actives have a fitted effect of over 55% in size; also: potency is read from the fitted curve at half-maximal effect). Summed up:
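P450-Glo CYP2D6 system: proluciferin substrate converted by enzyme to luciferin, read by luminescence proportional to activity. Enzyme-substrate mix with compound 10 min at room temperature, then NADPH regeneration 1 h before detection reagent.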

A short description of assay [3]: Primary qHTS for inhibitors of nuclear receptor binding SET domain protein 2 (NSD2) in an isogenic RCH-ACV NSD2 p.E1099K mutant (9B) (AID 1645876). Also: nearly all actives have a fitted effect of over 70% in size.
The nature of assay [4]: Primary qHTS for inhibitors of nuclear receptor binding SET domain protein 2 (NSD2) in an RCH-ACV wild type WT cells (2C) (AID 1645877). Also: nearly all actives have a fitted effect of over 70% in size. Also: potency is read from the fitted curve at half-maximal effect.
Assay [5] deals with Cytochrome P450 2C9 (Homo sapiens) (UniProt P11712). Put plainly: Cytochrome P450 family 2 subfamily C member 9 (CYP2C9) small molecule antagonists: luciferase biochemical (cell-free) qHTS assay (AID 1645842; active = well fitted curve in the direction sought with a large enough effect in the repeat runs; an effect the other way counts as inactive or inconclusive; also: nearly all actives have a fitted effect of over 55% in size; also: potency is read from the fitted curve at half-maximal effect). Summed up: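 P450-Glo CYP2C9 system: proluciferin substrate with enzyme in mix containing 0.4% BSA, 10 min at room temperature, then NADPH regeneration solution added and incubated 1 h at 37C. Detection reagent stopped reaction; luminescence read after 20 min as RLU.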

For assay [6], the target named is N-terminal Xaa-Pro-Lys N-methyltransferase 1 (Homo sapiens) (UniProt Q9BV86). The assay can be described thus: Confirmatory qHTS for Inhibitors of N-terminal methyltransferase 1 (NTMT1): MTaseGlo Assay (AID 1645874). Also: potency is read from the fitted curve at half-maximal effect; nearly all actives have a fitted effect of over 65% in size. Summed up: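 Room-temperature NTMT1 reaction, 30 min, with 100 uM SAM and 1 uM SPKRIA substrate; enzyme 125 nM. Read-out: MTase-Glo luminescence, normalized to no-enzyme and DMSO controls.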
Sequence of N-terminal Xaa-Pro-Lys N-methyltransferase 1 (Homo sapiens) (Q9BV86 whole entry, looked up): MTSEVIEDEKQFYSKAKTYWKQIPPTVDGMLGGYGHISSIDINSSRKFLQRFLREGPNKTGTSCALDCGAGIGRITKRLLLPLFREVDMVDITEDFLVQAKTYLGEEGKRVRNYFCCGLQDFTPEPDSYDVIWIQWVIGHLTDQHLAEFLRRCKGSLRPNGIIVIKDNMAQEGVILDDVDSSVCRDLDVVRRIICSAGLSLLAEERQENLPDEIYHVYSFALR

Sequence of Cytochrome P450 2D6 (Homo sapiens) (P10635 whole entry, looked up): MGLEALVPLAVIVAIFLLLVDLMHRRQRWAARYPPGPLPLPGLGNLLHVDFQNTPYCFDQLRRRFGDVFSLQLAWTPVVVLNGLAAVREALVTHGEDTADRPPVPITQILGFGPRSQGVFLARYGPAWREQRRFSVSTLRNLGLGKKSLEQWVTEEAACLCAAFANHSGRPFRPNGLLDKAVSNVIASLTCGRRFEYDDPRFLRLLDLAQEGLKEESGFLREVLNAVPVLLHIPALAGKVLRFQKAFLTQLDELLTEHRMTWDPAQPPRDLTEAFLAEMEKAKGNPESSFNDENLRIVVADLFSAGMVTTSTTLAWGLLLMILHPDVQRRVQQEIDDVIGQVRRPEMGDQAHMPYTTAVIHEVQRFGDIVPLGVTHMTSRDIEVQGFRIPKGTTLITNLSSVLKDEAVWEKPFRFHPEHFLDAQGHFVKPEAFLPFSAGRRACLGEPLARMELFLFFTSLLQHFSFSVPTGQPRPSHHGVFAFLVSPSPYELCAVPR
Sequence of Cytochrome P450 2C9 (Homo sapiens) (P11712 whole entry, looked up): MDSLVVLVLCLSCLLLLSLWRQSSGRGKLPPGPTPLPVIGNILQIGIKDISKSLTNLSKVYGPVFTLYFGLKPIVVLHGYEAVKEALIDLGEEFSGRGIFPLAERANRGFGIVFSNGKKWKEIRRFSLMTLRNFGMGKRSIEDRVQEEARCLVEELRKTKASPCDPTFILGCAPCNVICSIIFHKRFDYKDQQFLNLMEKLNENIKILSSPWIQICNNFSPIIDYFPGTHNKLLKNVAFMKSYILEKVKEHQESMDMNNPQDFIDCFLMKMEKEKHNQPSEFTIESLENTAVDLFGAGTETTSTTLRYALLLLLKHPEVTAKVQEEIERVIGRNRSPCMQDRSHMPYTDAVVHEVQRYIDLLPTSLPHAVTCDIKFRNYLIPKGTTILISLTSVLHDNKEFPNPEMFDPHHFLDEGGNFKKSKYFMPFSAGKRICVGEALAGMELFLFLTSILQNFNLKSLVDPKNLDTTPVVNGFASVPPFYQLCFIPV

Take `CCOC(=O)C1=CC2(CC)CCCN3CCc4c(n1c1ccccc41)C32` (stereo unspecified): the result in assay [1] was inactive.

`Nc1c(N=Nc2ccc(-c3ccc(N=Nc4cc(S(=O)(=O)O)c5ccccc5c4N)cc3)cc2)cc(S(=O)(=O)O)c2ccccc12`: the Potency in assay [2] was 7.56 µM (active).

For the compound `c1nc(NC2CCCCCC2)c2cc(CNC[C@H]3CCCO3)sc2n1`, the Potency in assay [2] is 19 µM (active).

As for `CNC(=O)O[C@H]1COc2ccc(N3CCN(C4COC4)CC3)cc2[C@@H]1NC(=O)c1ccc(F)cc1`, the Potency entry in assay [2], in assay [3] and in assay [4] was “inactive” each time.

Consider `C[C@]12C=CC(=O)C=C1CC[C@@H]1[C@@H]2[C@@H](O)C[C@@]2(C)[C@H]1CC[C@]2(O)C(=O)COC(=O)CCC(=O)O`, for which the Potency result in assay [2] and in assay [5] was “inactive” each time. Also, the Potency in assay [4] is 0.258 µM (active).

On to `Cc1onc(-c2ccccc2)c1C(=O)N[C@@H]1C(=O)N2[C@@H]1SC(C)(C)[C@@H]2C(=O)O`, for which the Potency result in assay [2], in assay [5], in assay [3] and in assay [4] was “inactive” throughout.

For the compound `COc1ccc([C@@H]2N[C@H](C(=O)O)Cc3c2[nH]c2ccccc32)cc1CN1CCN(c2ccccc2F)CC1`, the Potency in assay [2] was 13.5 µM (active). The Potency entry in assay [3] and in assay [4] was “inactive” in each case.

For the compound `CCOC(=O)Nc1nc2ccccc2[nH]1`, the Potency in assay [2] was 3.79 µM (active). Besides, in assay [3], the Potency result was “inactive”.

With `Cc1cn2c(N)c(Cl)cc(C(=O)NCC3CCN(CC(C)C)CC3)c2n1`, in assay [2], the Potency was 4.77 µM (active). The Potency result in assay [3] was “inactive”.

`Cc1ccc2c(c1)C=Cc1cc(C)ccc1C2c1cn(Cc2ccc(C(=O)Nc3nn[nH]n3)o2)c(=O)[nH]c1=S`: the Potency result in assay [2], in assay [3] and in assay [4] was “inactive” throughout.

`CN(C)c1cccc(-c2c3c(=O)n(-c4ccccc4Cl)[nH]c3cc(=O)n2C)c1`: the Potency result in assay [2], in assay [3] and in assay [4] was “inactive” throughout.

Consider `COC(=O)[C@H](CC1C=NC=N1)NCC12CC3CC(CC(C3)C1)C2` (stereo partly specified), for which the Potency result in assay [2], in assay [3] and in assay [4] was “inactive” throughout.

For the compound `COc1ccc(C)c2sc(NC(=O)c3ccncc3)nc12`, the Potency in assay [2] is 6.74 µM (active). In addition, the Potency entry in assay [3] and in assay [4] was “inactive” in each case.

As for `CCC(C)C(N)C1=NC(C(=O)N[C@@H](CC(C)C)C(=O)N[C@H](CCC(=O)O)C(=O)N[C@H](C(=O)N[C@H]2CCCCNC(=O)[C@H](CC(N)=O)NC(=O)[C@@H](CC(=O)O)NC(=O)[C@H](Cc3cnc[nH]3)NC(=O)[C@@H](Cc3ccccc3)NC(=O)[C@H]([C@@H](C)CC)NC(=O)[C@@H](CCCN)NC2=O)[C@@H](C)CC)CS1` (stereo partly specified) (X1-L[dE]IK[dOrn]I[dF]H[dD]N; lactam 4-C), the Potency entry in assay [2], in assay [3] and in assay [4] was “inactive” each time. Also, in assay [6], the Potency was 2.94 µM (active).

Take `CCC(CC)n1ccc2c(C(=O)NCc3c(C)cc(C)[nH]c3=O)cc(C#N)cc21`: the Potency result in assay [2], in assay [3] and in assay [4] was “inactive” in each case.

In the case of `CCNC(=O)[C@H]1O[C@H](n2cnc3c(NCC(c4ccccc4)c4ccccc4)nc(C(=O)NCCNC(=O)NC4CCN(c5ccccn5)CC4)nc32)[C@H](O)[C@@H]1O`, the Potency in assay [2] is 23.9 µM (active). In addition, the Potency result in assay [3] and in assay [4] was “inactive” in each case.

As to `CO[C@@H](Cc1ccc(OCCc2nc(-c3ccccc3)oc2C)c2ccsc12)C(=O)O`, the Potency result in assay [2], in assay [3] and in assay [4] was “inactive” in each case.

Take `C[C@H](CCC(=O)O)[C@H]1CC[C@H]2[C@@H]3[C@H](O)C[C@@H]4C[C@H](O)CC[C@]4(C)[C@H]3CC[C@]12C`: the Potency result in assay [2], in assay [3] and in assay [4] was “inactive” throughout.

As for `C[C@H]1CN(C[C@H](Cc2ccccc2)C(=O)NCC(=O)O)CC[C@@]1(C)c1cccc(O)c1`, the Potency result in assay [2], in assay [3] and in assay [4] was “inactive” throughout.

Consider `C[C@@H](Nc1cc(NS(=O)(=O)N2CCC2)nc(SCc2cccc(F)c2F)n1)[C@@H](O)CO`, for which the Potency entry in assay [2], in assay [3] and in assay [4] was “inactive” throughout.

Regarding `COCCCNCC1COc2ccccc2O1` (stereo unspecified), the Potency in assay [2] was 9.52 µM (active). In addition, the Potency result in assay [3] and in assay [4] was “inactive” each time.

In the case of `O=S(=O)(NC1CCNCC1)c1cc(S(=O)(=O)c2ccccc2)ccc1C(F)(F)F`, the Potency result in assay [2], in assay [3] and in assay [4] was “inactive” each time.

On to `C=Cc1cc(O)cc2nc(-c3ccc(O)c(F)c3)oc12`, for which the Potency in assay [2] was 21.3 µM (active); in assay [6] it was 44.7 µM (active).

Consider `CC(=O)N1CCN(NC(=O)c2ccc(F)cc2)CC1`, for which the Potency result in assay [2], in assay [3] and in assay [4] was “inactive” in each case.

As for `CC1(C)OC(=O)C(OCC2CC2)=C1c1ccc(S(C)(=O)=O)cc1`, the Potency result in assay [2], in assay [3] and in assay [4] was “inactive” each time. Moreover, the Potency in assay [5] is 13.5 µM (active).

In the case of `COc1ccccc1-n1c(SCC(=O)Nc2nc3ccc(C)cc3s2)nc2c(c1=O)SCC2`, the Potency entry in assay [2], in assay [3] and in assay [4] was “inactive” throughout.

For `Clc1ccc(CN[C@H]2CCN(c3ncc(Br)cn3)C2)c(Cl)c1`, the Potency is 0.674 µM (active) in assay [2] and 8.49 µM (active) in assay [5]. For the same compound, the Potency result in assay [4] was “inactive”.

As for `CCOC(=O)[C@H](CCc1ccccc1)CC1(C(=O)N[C@H]2CCc3ccccc3N(CC(=O)O)C2=O)CCCC1`, the Potency result in assay [2], in assay [3] and in assay [4] was “inactive” in each case.

`CC(C)N(C[C@H]1O[C@@H](n2cnc3c(N)ncnc32)[C@H](O)[C@@H]1O)C1CC(CCc2nc3ccc(C(C)(C)C)cc3[nH]2)C1` (stereo partly specified): the Potency in assay [2] was 16.9 µM (active). Besides, the Potency entry in assay [3] and in assay [4] was “inactive” in each case.
